Screening results from PubChem.
A selection: hits, their analogues and other compounds. The true share with any hit is near 2.4%.
POLB inh – qHTS Assay for Inhibitors of DNA Polymerase Beta; P06746; Pol beta primer extension/strand displacement, fluorescence kinetic; Potency, µM (highest dose often 114 µM), for inactives: top-dose activity change, negative = inhibition, hits mostly inhibitors; 340,000 tested, 1.3% active; AID 485314, 2010; further: on the % scale 0 is the no-effect control and ±100 the full control effect
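Curves were derived by four-parameter Hill fits of normalized qHTS data. The kinetic fluorescent primer-extension read was taken at 0 and 10 min after 50 nM substrate, following a 15 min room-temperature preincubation of 10 nM enzyme with compounds.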
POLI inh – qHTS for Inhibitors of Polymerase Iota. Potency, µM (series often up to 115 µM), for the others: at the top dose activity, negative = inhibition, actives largely listed as inhibitors. Pol iota fluorescent replication assay, 10 min. 390,000 tested, 1% active. AID 588590, 2011. DNA polymerase iota (Homo sapiens), Q9UNA4
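Pol iota at 10 nM preincubated 15 min with compounds at room temperature; reaction started with fluorescent substrate, 50 nM final. Fluorescence read kinetically at 0 and 10 min; buffer-only wells as negative control.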
FEN1 inhibitor – qHTS Assay for the Inhibitors of Human Flap endonuclease 1 (FEN1); P39748; Recombinant FEN1 flap cleavage, fluorescence, 15 min; Potency, µM (series often up to 114 µM), without a hit: at the highest dose activity change, negative = inhibition, hits mostly inhibitors; 390,000 tested, 0.35% active; AID 588795, 2011; further: on the % scale 0 is the no-effect control and ±100 the full control effect; nearly all actives have a fitted effect of over 65% in size
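Reaction started by adding substrate (50 nM final) to 10 nM enzyme after 15 min room-temperature compound preincubation. Reads at 0 and 15 min, with data normalized and fitted to a four-parameter Hill equation.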
POLK inh – qHTS for Inhibitors of Polymerase Kappa; DNA polymerase kappa (Homo sapiens), Q9UBT6; purified Pol kappa, fluorescent DNA synthesis assay, 10 min; Potency, µM (titrated, usually from 107 µM), without a hit: at the highest dose activity, negative = inhibition, most hits filed as inhibitors; 400,000 tested, 0.53% active; further: on the % scale 0 is the no-effect control and ±100 the full control effect
Target sequence (Q9UBT6 whole entry, looked up): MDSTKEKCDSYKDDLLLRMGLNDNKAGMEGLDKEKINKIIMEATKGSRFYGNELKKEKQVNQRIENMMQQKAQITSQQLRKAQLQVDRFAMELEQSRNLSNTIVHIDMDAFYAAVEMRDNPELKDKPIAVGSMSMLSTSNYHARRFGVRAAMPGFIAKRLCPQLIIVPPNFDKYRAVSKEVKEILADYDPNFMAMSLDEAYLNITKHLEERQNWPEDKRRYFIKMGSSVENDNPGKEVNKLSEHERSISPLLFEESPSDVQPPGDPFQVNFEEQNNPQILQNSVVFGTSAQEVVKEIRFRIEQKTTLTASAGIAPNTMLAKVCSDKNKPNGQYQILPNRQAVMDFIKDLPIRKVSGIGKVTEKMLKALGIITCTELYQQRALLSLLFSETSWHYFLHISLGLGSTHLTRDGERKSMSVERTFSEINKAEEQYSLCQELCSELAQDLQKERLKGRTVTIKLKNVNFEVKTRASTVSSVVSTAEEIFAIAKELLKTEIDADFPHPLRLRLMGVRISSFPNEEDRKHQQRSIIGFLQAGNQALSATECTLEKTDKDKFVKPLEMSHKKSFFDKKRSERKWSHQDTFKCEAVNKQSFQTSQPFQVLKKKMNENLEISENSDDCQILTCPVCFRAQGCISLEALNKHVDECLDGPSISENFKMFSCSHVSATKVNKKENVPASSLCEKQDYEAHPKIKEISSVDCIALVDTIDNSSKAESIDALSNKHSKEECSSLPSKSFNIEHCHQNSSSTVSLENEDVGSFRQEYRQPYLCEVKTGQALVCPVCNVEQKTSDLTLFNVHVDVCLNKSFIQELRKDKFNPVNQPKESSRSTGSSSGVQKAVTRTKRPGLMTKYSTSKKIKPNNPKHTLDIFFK
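Readout: fluorescence, taken kinetically at 0 and 10 min. Conditions: 10 nM Pol kappa, 15 min RT compound preincubation, 50 nM substrate final. Controls: enzyme-free buffer wells.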
POLH inh – qHTS for Inhibitors of Polymerase Eta. recombinant Pol eta, fluorescent DNA replication assay. 390,000 tested, 1.2% active. Potency, µM (titrated, usually from 114 µM), without a hit: at the top dose activity change, negative = inhibition, most hits filed as inhibitors. DNA polymerase eta (Homo sapiens), Q9Y253; further: on the % scale 0 is the no-effect control and ±100 the full control effect
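Fluorescent replication assay: 50 nM final substrate added after a 15 min room-temperature compound preincubation with 10 nM enzyme. Signal taken at 0 min and again at 10 min.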
WRN helicase inh – qHTS for Inhibitors of WRN Helicase. WRN helicase unwinding, fluorescent forked duplex, kinetic. Bifunctional 3'-5' exonuclease/ATP-dependent helicase WRN (Homo sapiens), Q14191. 360,000 tested, 0.46% active. Potency, µM (doses to about 114 µM), without a hit: at the highest dose activity change, negative = inhibition, most hits filed as inhibitors; further: on the % scale 0 is the no-effect control and ±100 the full control effect; nearly all actives have a fitted effect of over 55% in size
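Kinetic fluorescence helicase assay: unwinding of a quenched forked DNA duplex (100 nM final) with 2 mM ATP final raises red fluorescence (525/598 nm). Compounds sat 15 min at room temperature with 20 nM WRN beforehand.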
Starred values were filed as active, the others as inactive; u = inconclusive; x = no result given; ! = a repeat was not active; [ ] = remark or other dose. The call rests on the fitted dose curve; in most records, active means well fitted curve in the direction sought with a large enough effect; inconclusive means small, poorly fitted or top-dose-only effect, or another doubt; inactive means no such curve, though single readings can be large; an effect the other way counts as inactive or inconclusive. Potency means the concentration at half of the fitted maximal effect.

SMILES | POLB inh | POLI inh | FEN1 inhibitor | POLK inh | POLH inh | WRN helicase inh
Cc1ccc(NC(=O)CN2C(=O)CCc3cc(S(=O)(=O)N4CCOCC4)ccc32)c(C)c1 | u | u | -2.0% | 0.9%[60.1 µM] | -14.3% | x
Cc1ccc(NC(=O)C2CCCN(c3ncnc4onc(C)c34)C2)cc1Cl (configuration not stated) | 0.6% | 20.1% | 12.8% | 3.4% | -22.5% | x
CC1CCCCC12NC(=O)N(Cc1cc(=O)n3ccsc3n1)C2=O (configuration not stated) | u | 79.4µM* | -14.4% | -13.0% | -3.8% | -9.1%
Cc1cc(C)c(S(=O)(=O)/N=C2/C=C(SCC(=O)O)C(=O)c3ccccc32)cc1C | u | 6.31µM* | 10µM* | -13.7% | 20µM* | 17.8µM*
Cc1nn(-c2ccccc2)c2nc(N)c(C#N)c(-c3ccc(O)c(O)c3)c12 | u | u | -23.4% | -3.4% | 50.1µM* | -10.4%[11.6 µM]
O=C(CSc1ncc(S(=O)(=O)c2ccc(Cl)cc2)c(=O)[nH]1)Nc1cccc(C(F)(F)F)c1 | u | u | 0.0% | -1.8% | -26.2% | x
Cc1ccc2nc(-c3ccc(NC(=O)c4ccco4)cc3)[nH]c2c1 | 25.1µM* | u | u | -28.5% | u | -30.9%
O=C(O)CN1C(=O)c2ccc(Oc3cccc4c3C(=O)N(CC(=O)O)C4=O)cc2C1=O | -23.4% | 16.9% | -19.6% | -7.5% | 79.4µM* | -6.5%[57.1 µM]
COC(=O)CCC(=O)OC1(C)C(=O)C2=CN(CC3CC3)C(c3ccc(OC)cc3)=CC2=C(Br)C1=O (configuration not stated) | -2.8% | u | 7.5% | 0.7% | 79.4µM* | -8.2%[57.1 µM]
O=C(O)c1c2c(nc3ccccc13)CCCCC2 | 2.2% | 4.9% | -1.5% | -3.4% | 8.2% | -4.5%
Cc1ccc(C(=O)N/N=C/c2c(O)ccc3ccccc23)cn1 | 50.1µM* | u | -25.2% | -6.2% | 50.1µM* | -1.2%[11.6 µM]
CCOc1cc(/C=C2\COc3ccccc3C2=O)cc(Br)c1OCC(=O)N(C)C | -24.5% | 17.8µM* | -26.4% | 0.8% | u | -26.3%
O=C1c2c(O)cccc2Cc2cccc(O)c21 | x | 7.6% | 9.3% | 22.4µM*! | -20.6% | -5.9%
CCOC(=O)c1c(NC(=O)/C=C/C(=O)O)sc(C)c1-c1ccc(C(C)(C)C)cc1 | u | u | -33.2% | -11.5% | 22.4µM* | -33.9%
Nc1ccc2c(c1)C(=O)c1ccccc1-2 | x | 2.8% | -16.6% | -8.4% | 7.6% | -9.3%
Cc1ccc(C)c(Cn2c(=O)n(Cc3ccccc3)c(=O)c3sc4ccccc4c32)c1 | 1.2% | 16.1% | -2.9% | -3.5% | -12.5% | x
Cc1nc2c(C(=O)NCCc3ccccc3)c[nH]n2c(=O)c1Cc1ccccc1F | u | 79.4µM* | -1.7% | -24.3% | 3.0% | x
O=C(Cc1ccc(S(=O)(=O)N2CCOCC2)s1)NCC(=O)Nc1ccccc1Br | x | 30.0% | 8.3% | 2.9% | -2.6% | 6.6%
COc1cc2c(NC3CCN(C)CC3)nc(N3CCN(C)CC3)nc2cc1OCCOCCN(C)C | x | -3.0% | u | -2.5% | x | x
C=C1Nc2ccccc2C(=O)N1c1ccc(C(=O)N2CCN(C(=O)c3ccco3)CC2)cc1 | x | 25.3% | -1.6% | 3.3% | x | x
CC(/C=N/NC(=O)c1nnn(-c2nonc2N)c1CN(C)C)=C\c1ccco1 | -0.2% | 20µM* | -1.6% | 79.4µM* | -6.8% | -7.9%[11.6 µM]
C/C=C1\COC(C(=O)NCCN2CCOCC2)(C(F)(F)F)C=C1C=C(C)C (configuration not stated) | x | 11.1% | 8.1% | -9.4% | x | x
CC(C)C(NC(=O)/C(=C/c1ccco1)NC(=O)c1ccc(Br)o1)C(=O)O (configuration not stated) | 39.8µM* | u | 8.7% | u | 20µM* | -6.6%
Clc1ccc(-c2nnc3sc(-c4ccc(Br)o4)nn23)cc1 | -0.4% | 89.1µM* | -0.5% | -16.4% | u | -37.2%
O=[N+]([O-])c1cccc(S(=O)(=O)NCCNS(=O)(=O)c2cccc([N+](=O)[O-])c2)c1 | x | x | x | 9.9%[19.4 µM] | x | x
SMILES | POLB inh | POLI inh | FEN1 inhibitor | POLK inh | POLH inh | WRN helicase inh
Cc1cc2cc3c(=O)[nH]c(=O)cc-3n(CC(O)C(O)C(O)CO)c2cc1C (configuration not stated) | x | x | x | x | u | 56.2µM*
COc1ccc(-c2onc(C)c2C)cc1S(=O)(=O)N(C)Cc1ccccc1 | -20.1% | 9.2% | -0.5% | -12.8% | -17.5% | x
O=C(COc1cccc([N+](=O)[O-])c1)N/N=C/c1ccco1 | -17.7% | 28.2µM* | 13.1% | -31.0% | u | 2.7%[11.6 µM]
COC(=O)CCn1cnc2onc(-c3cc(F)cc(F)c3)c2c1=O | -6.7% | 13.1% | -9.5% | -15.8% | -16.7% | x
O.O.[Mn].[Mn].[Mn].[OH-].[OH-] | x | x | x | 2.0%[60.1 µM] | x | x
COc1ccc(-c2ccc(CCC(=O)O)n2CC(=O)Nc2cccc(C(F)(F)F)c2)cc1 | -13.4% | -2.9% | 11.8% | -17.3% | -12.9% | x
N/C(=N\OC(=O)c1ccc2ccccc2c1)c1ccncc1 | -0.8% | -24.6% | -0.4% | 12.1% | -5.2% | 6.3%
Cc1ccccc1C1CC(=O)Oc2cc(C)c(Cl)c(C)c21 (configuration not stated) | x | x | x | -15.0% | x | x
O=C(C[n+]1ccccc1)c1ccc(O)c(O)c1 | x | u | 10.7% | u | x | x
COc1cc(N)c(N)cc1OC | x | 22.4µM* | u | -20.7% | x | x
O=C1[C@H](Cc2ccccc2)NC/C=C\C[C@H](c2ccco2)N1Cc1ccccc1 | x | -0.4% | -20.7% | -8.5% | x | x
CCCSS/C(CCO)=C(/C)N(C=O)Cc1cnc(C)nc1N | x | x | x | 8.7%[19.4 µM] | x | x
CCOC(=O)N1CCC(NC(=O)Cn2ncc3ccccc32)CC1 | 10.5% | 25.8% | 4.1% | -4.2% | -4.8% | -11.6%[57.1 µM]
Cc1ccc(NC(=O)c2ccc3c(c2)NC(=O)c2ccccc2S3)c(Cl)c1 | u | 79.4µM* | 4.7% | 8.6% | -24.9% | x
Cc1ccnc2ccc3ccccc3c12 | x | u | u | -29.3% | x | x
Cc1ccc2nc(SCC(=O)Nc3ccc(C(N)=O)cc3)[nH]c2c1 | -29.9% | 15.4% | 6.2% | 1.7% | -17.9% | -32.5%
CC(C)c1ccc(NC(=O)COC(=O)CC2CCCC2)cc1 | x | 7.0% | u | -22.0% | -17.5% | 1.1%
C=CCOc1c(Cl)cc(CNc2ccc(C)c(Cl)c2)cc1OC | 20.7% | x | x | x | x | x
Cc1ccccc1Nc1nc(CSc2nnc(-c3ccoc3C)n2C)cs1 | 5.7% | 18.5% | 10.2% | 1.1% | -3.2% | 0.4%
O=C(O)c1ccccc1C(=O)c1ccc(Sc2ccc(Cl)cc2)c([N+](=O)[O-])c1 | 79.4µM* | 14.6% | -21.0% | 0.0% | -14.0% | 0.9%
COCCn1c(N)c(C(=O)OCc2ccccc2)c2nc3ccccc3nc21 | 12.0% | 20µM* | -23.8% | -13.2% | -8.2% | -14.2%[57.1 µM]
CC1(OC(=O)c2ccco2)C(=O)C=C2C=C(C3CC3)OC=C2C1=O (configuration not stated) | x | u | u | 79.4µM* | 44.7µM* | u
